This note sets out measurements from ChEMBL document CHEMBL3988442, “University of Dundee, Small-Polar-MMV Screening Library” (2021).

For the assay, the system named is Leishmania donovani. Put plainly: Leishmania intramacrophage assay. The format is functional, organism-based. Set-up: scale not given: in the data most compounds retested in dose-response had high values.

SMILES strings stand for the structures. Screen size: about 69,000 compounds; about 1,000 (1.4%) showed an effect of 50% or more. This excerpt belongs to a sample that is enriched for strong results.

As to `COC(=O)CNC(=O)Cn1ccc2ccc(F)cc21`, for the setting “30.3 µM, […]”, the “Percent Effect” value was determined as 14.64%. Same read-out and setting: with `Cc1nc(-c2c(C)noc2C)cc(C2CCN(CC(=O)N(C)C)CC2)n1` the figure was 31.09%; with `Cc1cc(Cl)cc(C)c1CNC1CCN(CC(=O)N(C)C)CC1`, 66.45%. For `CC(NC1CCN(CC(=O)N(C)C)CC1)c1cnn(C(C)C)c1` (stereo unspecified), the “Percent Effect” value (30.3 µM, […]) was -44.29%. Same read-out and setting: with `CC(C)Oc1cc(N2CCC(C(N)=O)CC2)nc(N)n1` the figure was 14.18%. On to `COc1ccc(C2CCCN2C(=O)c2cc3c([nH]c2=O)CCC3)cc1` (stereo unspecified), for which the “Percent Effect” value (30 µM, 30.03 µM) turned out to be 22.34%. In the case of `O=C1CC2(CCSC2)C(=O)N1Cc1coc(-c2ccccc2)n1` (stereo unspecified), under “30.3 µM, […]”, the “Percent Effect” value is given as 4.889%.

`CNC(=O)N1CCCCC1CCNS(C)(=O)=O` (stereo unspecified): where the note is “30.3 µM, […]”, the “Percent Effect” value is on record as 6.391%. For `Cc1nn(C)c(N(C)C)c1CNCc1ccccc1Cn1cncn1`, under “30 µM, 30.03 µM”, the “Percent Effect” value was 20.9%. For `O=C(O)C(c1ccc(Cl)c(F)c1)N1CCN(Cc2ccccn2)CC1` (stereo unspecified), the “Percent Effect” value (30.3 µM, […]) is on record as 61.2%.

For `Cc1cc(F)c(C(C(=O)O)N2CCN(Cc3ccccn3)CC2)cc1Cl` (stereo unspecified), the “Percent Effect” value (30.3 µM, […]) worked out at 5.04%. Same read-out and setting: with `Cc1ccc(C(C(=O)O)N2CCCN(Cc3ccccn3)CC2)c(F)c1` (stereo unspecified) the figure was 23.66%; with `COCCC(=O)N1CCCC1c1nccc(C)n1` (stereo unspecified), 11.84%; with `Fc1cc(F)cc(CN2CCC(c3cc4ncccc4cn3)CC2)c1`, 29.54%. Same read-out and setting: with `Cl.Fc1ccc(F)c(CN2CCC(c3cc4ncccc4cn3)CC2)c1` the figure was 33.05%; with `Cl.Fc1cccc(CN2CCC(c3cc4ncccc4cn3)CC2)c1F`, 51.12%.

With `Cn1nnnc1SCC(=O)N1CCN(C(=O)C2CC2c2cccs2)CC1` (stereo unspecified), the “Percent Effect” value (30.3 µM, […]) is given as -0.756%. Still for that read-out and setting: with `Cc1cnn(CCNCC(O)c2ccc3c(c2)OCCO3)c1` (stereo unspecified) the figure was -28.04%; with `CN1CCN([C@@H]2CCN(CC3=Cc4cc(Cl)ccc4OC3)C[C@H]2O)CC1`, 96.13%.

On to `CN1CCN([C@@H]2CCN(Cc3ccc4cc(F)ccc4n3)C[C@H]2O)CC1`, for which the “Percent Effect” value (30.3 µM, […]) is 33.38%. Regarding `O[C@@H]1CN(CC2=Cc3cc(Cl)ccc3OC2)CC[C@H]1N1CCCCCC1`, the “Percent Effect” value (30.3 µM, […]) came out at 44.96%. On to `CN1C(=O)C2(CCCN(C(=O)c3cccnc3O)C2)c2ccccc21` (stereo unspecified), for which the “Percent Effect” value (30.3 µM, […]) is on record as 4.492%. The same measure, in the same setting: the same measure for `Cc1c(O)cccc1C(=O)N1CCCC2(C1)C(=O)N(C)c1ccccc12` (stereo unspecified): 10.13%; for `CNc1ncccc1C(=O)N1CCCC2(C1)C(=O)N(C)c1ccccc12` (stereo unspecified): 63.07%; for `O=C(NCC1(O)CCOc2ccccc21)Nc1ccccc1` (stereo unspecified): 35.58%. Still for that read-out and setting: the same measure for `COCCN(C)C[C@@H]1CN(C(=O)c2cccc(Cl)c2)C[C@@H]1CO`: -8.073%; for `COCCN(C)C[C@@H]1CN(C(=O)c2cccc(C#N)c2)C[C@@H]1CO`: -5.773%. Consider `CN(CCO)C[C@@H]1CN(C(=O)c2cccc(OC(F)F)c2)C[C@@H]1CO`, for which, for the setting “30.3 µM, […]”, the “Percent Effect” value is 59.47%.

For `COc1ccc(C(=O)N2CCCC2c2cnn(C)c2)cn1` (stereo unspecified), the “Percent Effect” value (30 µM) is given as 3.221%. `CN(Cc1ccco1)Cc1ccccc1CNC(=O)c1cnccn1`: the “Percent Effect” value (30.3 µM, […]) is recorded as 16.56%. The same measure, in the same setting: the same measure for `CC(C)N(CCO)C(=O)c1cc(COc2ccc3c(c2)CCCC3)on1`: 15.58%; for `Cc1cnccc1NCCNC(=O)C1CCCN(Cc2ccco2)C1` (stereo unspecified): 54.03%; for `O=C(NCCc1cccnc1)C1CCCN(Cc2ccco2)C1` (stereo unspecified): -19.49%. With `O=C(NCCCc1ccncc1)C1CCCN(Cc2ccco2)C1` (stereo unspecified), the “Percent Effect” value (30 µM, 30.03 µM) amounted to 28.63%.

With `CCN(C)c1ncnc2c1CCN(C(=O)c1cnccn1)CC2.O=C(O)C(F)(F)F`, for the setting “30.3 µM, […]”, the “Percent Effect” value was 16.93%. As to `Cc1ncoc1C(=O)N1C[C@H]2CCC[C@@]2(COCC2CCOCC2)C1`, the “Percent Effect” value (30 µM, 30.03 µM) is 24.66%.

Take `CN1C(=O)CCCC12CCCN(C(=O)c1cccc(C(F)(F)F)c1)C2` (stereo unspecified): where the note is “30.3 µM, […]”, the “Percent Effect” value is recorded as 25.18%. The same measure, in the same setting: the same measure for `CC(CCc1ccccc1)NC(=O)CNCCCN(C)C.O=C(O)C(=O)O` (stereo unspecified): -24.91%; for `CN(C)CCCNCCC(Cc1ccccc1)C1CCOC(C)(C)C1.O=C(O)C(=O)O` (stereo unspecified): 91.79%. The same measure, in the same setting: with `CN(C)CCNCCC(Cc1ccccc1)C1CCOC(C)(C)C1.O=C(O)C(=O)O` (stereo unspecified) the figure was 11.95%; with `CN(C)CCCNCCC(c1ccccc1)C1CCOC(C)(C)C1.O=C(O)C(=O)O` (stereo unspecified), 97.24%; with `CN(C)CCNCCC(c1ccccc1)C1CCOC(C)(C)C1.O=C(O)C(=O)O` (stereo unspecified), 94.59%. As for `CN(C)CCNCC1CCOC(C)(C)C1` (stereo unspecified), the “Percent Effect” value (30.3 µM, […]) is reported as -2.235%.

For the molecule `CN(C)CCCNC(=O)C(c1cccc(F)c1)N(C)C` (stereo unspecified), the “Percent Effect” value (30.3 µM, […]) is 17.93%.

Consider `CCN(CC)CCNCC1CCOC(C)(C)C1` (stereo unspecified), for which, under “30.3 µM, […]”, the “Percent Effect” value came out at 12.8%. On the same count and under the same terms, the same measure for `CN(C)CCCNCC1CCOC(C)(C)C1` (stereo unspecified): 10.54%; for `C[C@@H]1CN(C(=O)C2CCS(=O)(=O)CC2)C[C@@]1(O)C1CC1`: -11.49%; for `Cc1nc(C)n(CC2CCCCN2CCCO)n1` (stereo unspecified): -18.17%.

`CC(=O)Nc1cc2c(cc1C)OCO2`: for the setting “30.3 µM, […]”, the “Percent Effect” value is 3.338%.

In the case of `Cc1ccc(F)cc1NS(=O)(=O)c1cc2c(c(C(=O)O)c1)OCCO2`, the “Percent Effect” value (30 µM) is listed as 10.19%.

For the molecule `CN1CCO[C@@H]2CN(C(=O)NCc3ccccc3)CC[C@@H]2C1.O=C(O)C(F)(F)F`, the “Percent Effect” value (30.3 µM, […]) is reported as 14.01%.
